Results as given in PubChem BioAssay (Tox21).
Inconclusive results are not listed. Values without a mark were called inactive. Calls come from the whole dose curve.

assay: qHTS assay to identify small molecule agonists of the AP-1 signaling pathway - cell viability counter screen (AID 1159525); settings: ME-180 (cervical carcinoma) AP-1-bla cells viability, ATP luminescence, 5 h; series mostly up to 76.8 µM; viability change, negative = cytotoxic: at the top concentration; note: nearly all actives have a fitted effect of over 55% in size
Description: National Center for Advancing Translational Sciences [NCATS]
NIH Chemical Genomics Center [NCGC]
U.S. Environmental Protection Agency [EPA]
National Institutes of Environmental Health Sciences [NIEHS]
National Toxicology Program [NTP]
U.S. Food and Drug Administration [FDA]
Activator protein-1 (AP-1), a transcription factor, plays an important role in tumor genesis by regulating genes involved in cell proliferation, differentiation, apoptosis, and angiogenesis. AP-1 activity is induced by a complex network of signaling pathways that involves extracellular signals, such as growth factors. The AP-1 protein complex formed from c-Fos and c-Jun binding to the AP-1 response element results in transcriptional activation of genes containing such elements within their promoter.
Low molecular weight molecules have been discovered and developed to modulate various components of these signaling pathways, for example, MAP kinase inhibitors. However, many points of pathway modulation remain untested due to the lack of chemical probes making this signaling locus of general interest.
Using a beta-lactamase reporter-gene under control of the AP-1 response element, a cell-based assay [CellSensor(TM) AP-1-bla ME-180 developed by Invitrogen Corp.] was used to measure EGF-induced signaling. The Tox21 10K library compounds were measured for their ability to positively modulate the action of EC50 EGF on reporter gene activity. Compounds were screened in a 15-pt titration series in 1536-well format. The cytotoxicity of the Tox21 compound library against this cell line was tested in parallel by measuring the intra cellular ATP content in the same wells.
Tox21 Assay Protocol Summary:
2500 cells/5uL in Opti-MEM medium containing 0.5% dialyzed FBS, 0.1 mM NEAA, 1 mM sodium pyruvate and 10 mM HEPES was dispensed into 1536-well black wall/clear bottom plates using a Multidrop dispenser and cells were cultured at 37 degrees Celsius overnight. Next day 23 nL of compounds dissolved in DMSO, positive controls or DMSO were delivered to each well using a pin tool. The plates were incubated at 37 degrees Celsius for 5 hours. 1 uL of LiveBLAzerTM B/G FRET substrate (Solution A+B+C+D) was added to each well using a Flying Reagent Dispenser. After incubated at room temperature for 2.5 hours the plates were measured on an EnVision plate reader at Excitation 405nm, Emission1=460nm and Emission 2=530nm. The %Activity was determined from the ratio of 460nm/530nm.
After the plates were read for Beta-Lactamase assay on Envision; 3 ul Cell Titer Glo (Promega) was added to measure the cytotoxicity and the plates were then incubated at RT in dark for 30 min. The luminescence was read on ViewLux (Perkin Elmer, Shelton, CT) using 6 sec exposure. ViewLux data was expressed as relative luminescence units.
For primary data analysis, raw plate reads for each titration point were first normalized relative to […] EGF control (100%) and DMSO only wells (basal, 0%).
For primary data analysis for viability assay, raw plate reads for each titration point were first normalized Tetra n-octyl ammonium bromide control (-100%) and DMSO (control, 100%).

SMILES	viability change, negative = cytotoxic
Nc1ccc(S(=O)(=O)Nc2ccccn2)cc1	0.0263% [at 35.3 µM]
C=C(C)[C@@H]1CC[C@@H](C)C[C@@H]1O	-3.13%
CCOc1ccc(NC(=O)OC(C)C)cc1OCC	-2.46%
Cc1nc(C)nc(N2C[C@@H](C)N(c3ccnc([C@@H](C)O)n3)[C@@H](C)C2)n1	7.09% [at 35.3 µM]
COc1cc([N+](=O)[O-])ccc1N	7.16%
CCCCC(=O)N(C)C	-0.754%
CCCCCCCCCCCCC	1.08%
CCCCCCCCCCCCC1CO1 (stereo not given)	-0.553%
C=C[Si](C)(C)O[Si](C)(C)C=C	3.98%
CC1=NN(c2ccc(S(=O)(=O)O)cc2)C(=O)C1N=Nc1ccccc1 (stereo not given)	-2.05%
CC(C)C(=O)c1ccccc1	-14%
Cc1ccccc1N1CCN(CCc2nnc3n2CCCC3)CC1	6.13% [at 35.3 µM]
CCCCCCCCCCCCCC(=O)OC	3.09%
O=P(O)(O)OCC(O)CO (stereo not given)	8.32% [at 35.3 µM]
Nc1ccc(C(=O)OCC(O)CO)cc1 (stereo not given)	1.14% [at 35.3 µM]
CCCOC(=O)CCCCC(=O)OCCC	1.74%
CCCCCCCCCCCCCCCCCCN(C)C	2.96% [at 35.3 µM]
CO[Si](CCCCl)(OC)OC	3%
COc1ccc(NS(=O)(=O)c2ccc(N)cc2)nn1	-0.153% [at 35.3 µM]
C=COCCOCCOC=C	-13.1%

SMILES	viability change, negative = cytotoxic
O=C1CC[C@H](C(=O)N2CCCCC2)N1	-1.05% [at 35.3 µM]
COc1cc2c(Nc3ccc(Br)cc3F)ncnc2cc1OCC1CCN(C)CC1	0.751% [at 35.3 µM]
NS(=O)(=O)c1cc2c(cc1Cl)NC(C(Cl)Cl)NS2(=O)=O (stereo not given)	0.195% [at 35.3 µM]
CC(=O)OCCCc1ccccc1	0.943%
CCCCCC(=O)OCC	-15.2%
OC(CCN1CCCCC1)(c1ccccc1)c1ccccc1	1.83% [at 35.3 µM]
Nc1nc(=O)n([C@@H]2O[C@H](CO)[C@@H](O)[C@@H]2F)cc1I	5.02% [at 35.3 µM]
CCC(C)(CCC(C)C)C(=O)[O-].CCC(C)(CCC(C)C)C(=O)[O-].[Zn+2] (stereo not given)	0.0596%
Cc1ccc2c(c1)c1c3n2CCNC3CCC1 (stereo not given)	2.98% [at 35.3 µM]
Cc1ccc(S(=O)(=O)NC(=O)NC2CCCCCCC2)cc1	-1.12% [at 35.3 µM]
O=C(CN1CCN(Cc2ccc3c(c2)OCO3)CC1)N1c2ccccc2Sc2ccccc21	0.121% [at 35.3 µM]
CCCCC(C)C(=O)O (stereo not given)	5.47%
CC(C)CCO	1.47%
CNC(=O)NC	-0.683%
CCN(CCC#N)c1ccccc1	-2.53%
Cc1cc(O)c2c(c1)C(=O)c1cccc(O)c1C2=O	6.67% [at 35.3 µM]
CN(C)CCOCCN(C)CCO	5.56%
F[Si-2](F)(F)(F)(F)F	-4.15%
O=CN1CCOCC1	9.83%
CC1CCC(C(C)(C)S)C(=O)C1 (stereo not given)	3.62%
